Results published in PubChem BioAssay AID1851 (National Center for Advancing Translational Sciences (NCATS), 2009).
Where “and” joins values, the source holds several entries; their conditions need not be identical. Equal entries are not always repeated. Out of some 16,000 compounds screened, about 2,600 (16%) were called active. Another 20% or so got no clear call; they are omitted. Calls follow the shape of the dose curve; as a rule, active = well fitted curve in the direction sought with a large enough effect; inconclusive = small, poorly fitted or top-dose-only effect, or effect the other way; inactive = no such curve, though single readings can be large or run the other way. These entries were drawn from the full list. More than one record can exist for a structure, and the calls need not agree.

Target: Cytochrome P450 2D6 (Homo sapiens) (UniProt P10635)
Sequence (P10635 whole entry, looked up): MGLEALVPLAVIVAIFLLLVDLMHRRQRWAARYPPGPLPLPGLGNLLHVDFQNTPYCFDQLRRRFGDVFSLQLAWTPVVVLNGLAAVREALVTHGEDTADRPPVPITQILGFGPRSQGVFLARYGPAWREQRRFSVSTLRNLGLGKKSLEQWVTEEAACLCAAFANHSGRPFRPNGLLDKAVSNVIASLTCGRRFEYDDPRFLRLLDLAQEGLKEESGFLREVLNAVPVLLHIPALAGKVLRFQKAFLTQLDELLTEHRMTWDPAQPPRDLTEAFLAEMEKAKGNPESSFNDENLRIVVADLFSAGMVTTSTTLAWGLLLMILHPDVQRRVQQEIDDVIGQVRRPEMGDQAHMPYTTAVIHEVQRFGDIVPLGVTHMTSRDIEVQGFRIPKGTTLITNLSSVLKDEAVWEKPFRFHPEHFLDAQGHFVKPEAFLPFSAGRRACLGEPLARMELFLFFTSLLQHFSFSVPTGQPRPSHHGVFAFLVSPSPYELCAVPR
Test: Cytochrome panel assay with activity outcomes
Conditions: recombinant CYP, pro-luciferin dealkylation, luminescence, p450-cyp2d6; series mostly up to 57.1 µM; activity, negative = inhibition: at the top concentration
% is scaled to controls: 0 for no effect and ±100 for the full control effect.

Row | SMILES | activity, negative = inhibition | AC50
1 | O=C(NCc1nc2ccccc2[nH]1)[C@H]1C[C@@H]1[C@H](NP(=O)(c1ccccc1)c1ccccc1)c1ccccc1 | -9.56% (inactive) | –
2 | COCCCNC(=O)c1c(NC(=O)c2cccs2)sc2c1CCCC2 | -17.3% (inactive) | –
3 | CC(=O)c1cc(C#N)c(Oc2cccc(C(F)(F)F)c2)nc1C | -61.5% (inactive) | –
4 | CCCCc1ccc(-c2csc(/C(C#N)=C/c3ccc(C)o3)n2)cc1 | -2.34% (inactive) | –
5 | COc1ccc2c(c1OC)C(=O)OC2Nc1ncccc1C (stereo not given) | -10.4% (inactive) | –
6 | CNC(=O)c1sc(-c2cccnc2)nc1C | 1.87% (inactive) | –
7 | c1cncc(-c2nc(NCc3cccs3)c3ccccc3n2)c1 | – | 6.31 µM (active)
8 | N/C(=N\O)c1cn([C@@H]2O[C@@H](CO)[C@H](O)[C@@H]2O)c2ncnc(NO)c12 | 14.4% [at 11.4 µM] (inactive) | –
9 | Oc1ccccc1-c1nnc(-c2ccc(C(F)(F)F)cc2)o1 | 6.29% (inactive) | –
10 | Cc1ccc(S(=O)(=O)NCCSc2nnnn2C)cc1 | 2.18% (inactive) | –
11 | Clc1ccc(CO[C@@H](Cn2ccnc2)c2ccc(Cl)cc2Cl)cc1 | – | 0.2 µM (active)
12 | Cn1c(=O)c2[nH]c(-c3ccc(S(=O)(=O)O)cc3)nc2n(C)c1=O | -1.78% (inactive) | –
13 | O=C(Nc1cccnc1)c1ccc(COc2cc(Cl)ccc2Cl)o1 | – | 15.8 µM (active)
14 | CCC(=O)N[C@@H]1Cc2ccccc2[C@@H](c2ccccc2)C1 | -2.56% (inactive) | –
15 | OC[C@H](S)CS | 19.8% [at 11.4 µM] (inactive) | –
16 | Nc1cc(Cl)ccc1Oc1ccc(Cl)cc1 | – | 15.8 µM (active)
17 | O=C(O)CCCCCCCC(=O)O | 2.09% (inactive) | –
18 | COc1ccc([N+](=O)[O-])cc1NC1C2CC3CC(C2)CC1C3 (stereo not given) | 6.11% (inactive) | –
19 | CCCCN1CCCC[C@H]1C(=O)Nc1c(C)cccc1C | – | 0.501 µM (active)
20 | Cc1nc(-c2cccnc2)sc1C(=O)Nc1ccc(Cl)cc1 | – | 15.8 µM (active)
21 | COC(=O)CSc1ccc(C#N)c(SCC(=O)OC)c1 | -2.77% (inactive) | –
22 | CCc1ccc(OCC(=O)NNC(=O)CSc2ncnc3sc(C)c(C)c23)cc1 | 1.22% (inactive) | –
23 | Cc1ccc(NC(=S)NCCN2CCOCC2)cc1C | -2.36% (inactive) | –
24 | O=C1OCCC1Sc1nnnn1-c1ccccc1 (stereo not given) | -7% (inactive) | –

Row | SMILES | activity, negative = inhibition | AC50
25 | O=C1[C@H]2[C@H]3[C@H](O)[C@H](O)C/C(=N/OC[C@@H](O)COCc4ccco4)[C@H]3CC[C@@H]2C(=O)N1C1CCCCC1 | 2.44% [at 11.4 µM] (inactive) | –
26 | CC(C)c1nnc(-c2ccc(Cl)cc2)c(N(C)C)n1 | -23.6% (inactive) | –
27 | O=C(NCC1CCCO1)C1CCC(=O)N1CCc1ccccc1 (stereo not given) | -12.3% (inactive) | –
28 | CC(=O)Nc1ccc(Cc2ccc3[nH]c(=O)cc(C)c3c2)cc1 | 2.4% [at 11.4 µM] (inactive) | –
29 | N#Cc1ccc(-c2ccccc2)nc1SCC(=O)c1cccc(Cl)c1 | -11.5% (inactive) | –
30 | CCOC(=O)c1ccc(Nc2nc(C(=O)OCC)nc3ccccc23)cc1 | – | 3.98 µM (active)
31 | NC[C@](O)(CS(=O)(=O)O)c1ccc(Cl)cc1 | 17.4% (inactive) | –
32 | O=c1cnc2cnc(Nc3ccccc3)nc2n1C[C@H]1CCCO1 | -9.42% (inactive) | –
33 | CC(=O)OC[C@@H]1O[C@@H](O/N=C2/C[C@@H](O)[C@@H](O)[C@@H]3[C@@H]4C(=O)N(Cc5ccccc5)C(=O)[C@H]4CC[C@H]23)[C@H](OC(C)=O)[C@H](OC(C)=O)[C@@H]1OC(C)=O | – | 3.16 µM (active)
34 | COc1ccc(CCNc2cc(-c3ccccc3)nc3ncnn23)cc1 | -25.9% (inactive) | –
35 | O=c1c(-c2ccccc2)nc2cnc(N3CCNCC3)nc2n1Cc1ccc(F)cc1 | -15.7% (inactive) | –
36 | O=C(NCc1cccnc1)c1sc2cc(Cl)ccc2c1Cl | -81.1% (inactive) | –
37 | CCCc1nnc(NC(=O)c2cccs2)s1 | 6.2% (inactive) | –
38 | Cc1ccc(NC(=O)N/C=C/c2ccco2)cc1C | -29.6% (inactive) | –
39 | O=c1c(-c2cccc(F)c2)nc2cncnc2n1Cc1ccccc1Cl | -3.25% (inactive) | –
40 | CCCOC(=O)c1ccc(NC(=O)c2cn(CC)c3nc(C)ccc3c2=O)cc1 | -27.3% (inactive) | –
41 | CSc1nc(C)c2c(n1)N(c1ccc(C(F)(F)F)cc1)CC2 | 7.98% (inactive) | –
42 | O=c1c(-c2cccs2)nc2cncnc2n1-c1ccccc1 | – | inactive
43 | CCOC(=O)N/N=C1/C[C@@H](O)[C@@H](O)[C@@H]2[C@@H]3C(=O)N(CC)C(=O)[C@H]3CC[C@H]12 | -3.76% [at 11.4 µM] (inactive) | –
44 | COc1ccc(CNc2ncnc3ccc(-c4cccnc4)cc23)c(OC)c1 | – | 10 µM (active)
45 | O=S1(=O)OC(c2ccc(O)cc2)(c2ccc(O)cc2)c2ccccc21 | 12.2% [at 11.4 µM] (inactive) | –
46 | O=C(Nc1ccc(-c2cn3ccccc3n2)cc1)c1cc(Br)ccc1O | -3.93% [at 11.4 µM] (inactive) | –
47 | CCSc1nnc(-c2ccccc2NC(C)=O)c(=O)[nH]1 | -26.1% (inactive) | –
48 | O=C1CC(=O)N(CCc2ccc(F)cc2)C(=O)N1 | -6.64% (inactive) | –

Row | SMILES | activity, negative = inhibition | AC50
49 | O=S(=O)(c1ccccc1)N1N=C(c2cccs2)CC1c1ccc(Br)cc1 (stereo not given) | – | 1.12 µM (active)
50 | CC(=O)c1c(C)[nH]c(C(=O)COc2ccc(C#N)cc2)c1C | -9.11% (inactive) | –
51 | Cc1cccc(CNc2cc(-c3ccoc3)ncn2)c1 | – | 25.1 µM (active)
52 | N[C@@H](C(=O)O)c1ccc(C(=O)O)c(O)c1 | 1.24% (inactive) | –
53 | COc1ccccc1CN1CCCC2(CCN(C(=O)c3cnccn3)CC2)C1 | – | 3.98 µM (active)
54 | Cc1nc(N=Nc2cc(S(=O)(=O)O)ccc2S(=O)(=O)O)c(COP(=O)(O)O)c(C=O)c1O | -12.1% (inactive) | –
55 | Cc1cccc(NC(=S)NC(=O)c2cc(-c3ccccc3)nc3ccccc23)c1 | 17.4% (inactive) | –
56 | O[C@H](CN1CCN(c2cccc(Cl)c2)CC1)C(c1ccccc1)c1ccccc1 | – | 12.6 µM (active) and inactive
57 | NC(N)=NCc1cccc(I)c1 | – | 15.8 µM (active)
58 | O=C(Nc1ccc2oc(=O)c(C(=O)O)cc2c1)Oc1ccccc1 | -5.11% [at 11.4 µM] (inactive) | –
59 | CCOC(=O)/C(C#N)=C\N(C)C | 0.62% (inactive) | –
60 | CC(=O)C=NCC(=O)O | -2.95% [at 11.4 µM] (inactive) | –
61 | O=C(O)C/C(=C\c1ccco1)C(=O)O | 1.84% [at 11.4 µM] (inactive) | –
62 | CCOc1c2ccc(C(=O)NC3CCCc4ccccc43)cc2nn1C (stereo not given) | – | 7.94 µM (active)
63 | CN(C)c1ccc(-c2nccc(NCc3cccs3)n2)cc1 | – | 0.126 µM (active)
64 | CC(=O)OC[C@@H]1O[C@@H](O/N=C2/C[C@@H](O)[C@@H](O)[C@@H]3[C@@H]4C(=O)N(c5cccc(Oc6ccccc6)c5)C(=O)[C@H]4CC[C@H]23)[C@H](OC(C)=O)[C@H](OC(C)=O)[C@@H]1OC(C)=O | 0.346% [at 11.4 µM] (inactive) | –
65 | CCOC(=O)CN1C(=O)Nc2ccc(Br)cc2C1c1ccccc1 (stereo not given) | -5.48% (inactive) | –
66 | CC(=O)OC[C@@H]1O[C@H](C/C=N\OCC[C@H]2C=C[C@H](OC(C)=O)[C@@H](COC(C)=O)O2)C=C[C@@H]1OC(C)=O | -6.46% [at 11.4 µM] (inactive) | –
67 | CCN1C(=O)/C(=C2\SC(=S)N(CCCOC)C2=O)c2ccccc21 | -10.4% (inactive) | –
68 | NC(=NCc1ccccc1)NC(=O)c1nc(Cl)c(N)nc1N | – | 15.8 µM (active) and 5.01 µM (active)
69 | Nc1nc(N)c2[nH]cnc2n1 (tested in a mixture with another compound) | -4.07% [at 11.4 µM] (inactive) | –
70 | CCC(c1nnnn1CC1CCCO1)N(CCN1CCOCC1)Cc1cc2cc(C)ccc2[nH]c1=O (stereo not given) | -8.76% (inactive) | –
71 | CSc1ccc(Cl)c(C(=O)NCCOc2cc(C)ccc2C(C)C)c1 | – | 11.2 µM (active)
72 | CCCCOc1ccccc1N | -4.34% (inactive) | –

Row | SMILES | activity, negative = inhibition | AC50
73 | Cn1c(=O)c2c(ncn2CCO)n(C)c1=O | -0.742% [at 25.6 µM] (inactive) | –
74 | CC(=O)NCc1c(Cl)cccc1-n1cccc1 | -25.8% (inactive) | –
75 | COC(=O)Cn1c(=O)c2c(nc(Br)n2Cc2ccccc2Cl)n(C)c1=O | -4.28% (inactive) | –
76 | CC(C)CC(=O)Nc1ccc2c(c1)oc1ccccc12 | -15.8% (inactive) | –
77 | CC1CCN(CC[C@@H]2CCCN2S(=O)(=O)c2cccc(O)c2)CC1 | – | 15.8 µM (active)
78 | O=C(Nc1cccc(Cl)c1)Nn1cnnc1 | 8.42% [at 11.4 µM] (inactive) | –
79 | CC(C)(C)OC(=O)N1CCCC1C(=O)NCCc1ccccc1 (stereo not given) | -28.5% (inactive) | –
80 | O=C(CCCN1CC=C(n2c(=O)[nH]c3ccccc32)CC1)c1ccc(F)cc1 | – | 3.16 µM (active)
81 | COc1ccc(NC(=O)N2CC[C@@]3(CCCN(C(C)=O)C3)C2)cc1 | 0.963% (inactive) | –
82 | CN(C)C(=O)c1ccc(-c2nccc(NCc3cccnc3)n2)cc1 | -5.03% (inactive) | –
83 | O=C(O)/C=C\C(=O)Nc1ncn[nH]1 | 3.54% [at 11.4 µM] (inactive) | –
84 | Cc1ccc2nc(N/N=C\c3cccc(C)n3)cc(C)c2c1 | – | 3.16 µM (active)
85 | Cc1cc2ccccc2c(=O)n1CC(=O)NCC(=O)N1CCCC1 | 4.07% (inactive) | –
86 | CCc1c(O)nc(SCC(=O)NC(C)(C)C)n(-c2ccccc2)c1=O | -8.15% (inactive) | –
87 | O=S(=O)(c1ccccc1)N1CCC2(CC1)CN(Cc1nccs1)C2 | 1.8% (inactive) | –
88 | NS(=O)(=O)c1ccc(N=Nc2cc3ccccc3c(C(=O)O)c2O)cc1 | 4.38% [at 11.4 µM] (inactive) | –
89 | O=S(=O)(c1ccccc1)N1CCC[C@@]2(CCN(Cc3nccs3)C2)C1 | – | 2.51 µM (active)
90 | CN1CCN(c2ncc3nc(-c4cc(F)cc(F)c4)c(=O)n(Cc4cccs4)c3n2)CC1 | -0.882% (inactive) | –
91 | COc1cc(Cl)c(CC(=O)c2c[nH]c3ccccc23)cc1OC | -18% [at 11.4 µM] (inactive) | –
92 | Cc1cccc(C)c1NC(=O)CCN1C(=O)C2C3CCC(C3)C2C1=O (stereo not given) | -0.973% (inactive) | –
93 | N[C@@H](C(=O)O)[C@H](CC(=O)O)c1ccc(Cl)cc1 | – | 2.51 µM (active)
94 | C[C@@H]1CCc2cc(F)cc3c(=O)c(C(=O)O)cn1c23 | 6.54% [at 25.6 µM] (inactive) | –
95 | CC(C)c1ccc(/C(C(=O)O)=C(\O)C(=O)O)cc1 | 0.432% [at 11.4 µM] (inactive) | –
